The entries come from a sample that favours hits as a whole.
EZH2 inh – blocks human EZH2/PRC2 H3K27 methylation. inhibition, % at 12.5 µM. hit rate 0.35% among 57,000. Q15910. DELFIA TRF, 1 h. AID 651548;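 active = mean inhibition of replicates at least 50% and every single replicate also reaching 50%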;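 note: dimethyl H3K27 on biotinylated H3 21-44 peptide detected by antibody; plate controls were median neutral control wells for no effect and median positive control wells for full effect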
Target sequence (Q15910 whole entry, looked up): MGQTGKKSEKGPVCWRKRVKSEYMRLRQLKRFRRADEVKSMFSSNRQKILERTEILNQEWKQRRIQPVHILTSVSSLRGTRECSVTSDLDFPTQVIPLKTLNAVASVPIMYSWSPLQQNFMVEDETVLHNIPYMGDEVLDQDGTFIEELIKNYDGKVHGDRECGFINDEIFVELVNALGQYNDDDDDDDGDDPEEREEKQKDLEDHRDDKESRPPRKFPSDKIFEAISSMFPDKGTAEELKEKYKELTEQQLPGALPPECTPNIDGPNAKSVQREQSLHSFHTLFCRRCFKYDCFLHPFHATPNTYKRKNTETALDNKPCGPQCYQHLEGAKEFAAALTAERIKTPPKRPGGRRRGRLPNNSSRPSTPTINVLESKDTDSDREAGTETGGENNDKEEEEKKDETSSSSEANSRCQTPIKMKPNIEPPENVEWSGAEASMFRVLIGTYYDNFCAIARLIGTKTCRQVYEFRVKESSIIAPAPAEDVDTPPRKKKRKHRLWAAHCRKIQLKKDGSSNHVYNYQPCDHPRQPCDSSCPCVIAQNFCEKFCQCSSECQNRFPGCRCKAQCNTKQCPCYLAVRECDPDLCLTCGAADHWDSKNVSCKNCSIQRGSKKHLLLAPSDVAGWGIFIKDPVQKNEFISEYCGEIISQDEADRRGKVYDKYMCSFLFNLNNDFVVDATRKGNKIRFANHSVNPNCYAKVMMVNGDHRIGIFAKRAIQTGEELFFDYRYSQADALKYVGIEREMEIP
Active calls of the source: *.

SMILES	EZH2 inh
COc1c(O)cc2c(=O)oc3c(OC)c(O[C@@H]4OC[C@@H](O)[C@H](O)[C@H]4O)cc4c(=O)oc1c2c34	80*
Cc1cc(C)nc(NS(=O)(=O)c2ccc(N)cc2)n1	8
C=CCNC(=O)[C@@H]1[C@H]2C(=O)O[C@H](c3ccccc3)[C@H](c3ccccc3)N2[C@H](c2ccccc2OCCO)[C@@]12C(=O)Nc1ccc(C#Cc3ccc(OC)cc3)cc12	-11
Cc1cc(C)c(S(=O)(=O)N(C)CC(=O)Nc2cc([N+](=O)[O-])ccc2C)c(C)c1	-24
C[C@@H]1O[C@@H](O[C@@H]2[C@@H](O)[C@H](OCCc3ccc(O)c(O)c3)O[C@H](CO[C@@H]3OC[C@](O)(CO)[C@H]3O)[C@H]2OC(=O)/C=C/c2ccc(O)c(O)c2)[C@H](O[C@@H]2OC[C@H](O)[C@H](O)[C@H]2O)[C@H](O)[C@H]1O	68*
Cc1nnc(SCC(=O)c2c(C)[nH]c3ccccc23)s1	-22
COc1ccc(C)cc1S(=O)(=O)NCc1ccncc1	-2
O=C(CCSc1nnc(-c2ccccc2)o1)Nc1ccc(F)cc1	-15
O=C(N/N=C/c1ccc(-c2cccc(Cl)c2)o1)c1ccccn1	6
O=C(O)C1OC(c2cccc(Cl)c2)=NC12CC2 (configuration not stated)	-14
CSc1cccc(NC(=O)CSc2nnc(-c3cccc(C)c3)o2)c1	20
Cc1ccc(C)c(OCCCCSc2ncccn2)c1Cl	56*
O=C(NO)c1ccc(C(=O)N/N=C/c2ccc(O)c(O)c2O)cc1	89*
COC(=O)CCCCCCC(=O)N/N=C/c1cccc(OCCO)c1	6
Fc1ccccc1-c1n[nH]c(=S)n1CCCN1CCOCC1	10
CC(=O)c1cccc(NC(=O)CSc2nc(-c3ccccc3)c(-c3ccccc3)o2)c1	31
C[C@@H]1O[C@@H](OCC2OC(OC3C(OC4C(Oc5c(-c6ccc(O)c(O)c6)oc6cc(O)cc(O)c6c5=O)OC(CO)C(O)C4O)OC(CO)C(O)C3O)C(O)C(O)C2O)[C@H](O)[C@H](O)[C@H]1O (some centres not stated)	6
CCc1ccc(NC(=O)CSc2nnc(-c3ccc(Br)cc3)n2C)cc1	-5
Cc1cc(=O)oc2c(O)c(O)ccc12	-3
Cc1nnc(SCC(=O)Nc2ccc([N+](=O)[O-])cc2O)s1	-12
CC1(C)Cc2c(sc3nc(SCc4ccccc4)nc(NCc4ccco4)c23)CO1	5
Cc1ccc([N+](=O)[O-])cc1NC(=O)CN(C)S(=O)(=O)c1cc(Cl)ccc1Cl	-9
C[C@@H]1O[C@@H](OC[C@H]2O[C@@H](OCCc3ccccc3)[C@H](O)[C@@H](O)[C@@H]2O)[C@H](O)[C@H](O)[C@H]1O	52*
COC(=O)[C@H](Cc1ccccc1)N1C(=O)O[C@H](Cc2ccccc2)[C@@H]1/C=C/C1CC1	56*
O=C(NCSCc1cccc(C(F)(F)F)c1)Nc1ccc(F)c(Cl)c1	56*
SMILES	EZH2 inh
Cc1ccccc1OCC(=O)Nc1ccc(O)cc1C(=O)O	-15
COc1ccc(-c2csc(Cc3nc(-c4cc5ccccc5oc4=O)cs3)n2)cc1	9
C=CCNC(=O)[C@H]1[C@@H]2C(=O)O[C@@H](c3ccccc3)[C@@H](c3ccccc3)N2[C@@H](c2ccccc2OCCO)[C@]12C(=O)Nc1ccc(C#Cc3ccc(OC)cc3)cc12	-19
O=C(O)CCCCCCC(=O)N/N=C/CCC1CCCCC1	11
COC(=O)CCCCCCC(=O)N/N=C/c1ccc(-c2cccc(Cl)c2)o1	54*
NS(=O)(=O)c1ccc(NC(=S)NCCc2c[nH]c3ccccc23)cc1	-5
Cc1cc(OCC(=O)Nc2ccccc2C(=O)NC2CCCCC2)ccc1Br	-13
CCN(CC)C(=O)Oc1c(Br)cc(Br)c2ccc(C)nc12	19
CCCC#Cc1cnc2c(c1)C(=O)N([C@@H](C)CO)C[C@@H](C)[C@H](CN(C)C(=O)CN1CCOCC1)O2	6
COc1ccc(C(C)C)cc1S(=O)(=O)n1cnc2cc(C)c(C)cc21	-2
O=c1cc(-c2ccc(O)cc2)oc2c(C3OC(CO)C(O)C(O)C3O)c(O)c(C3OCC(O)C(O)C3O)c(O)c12 (configuration not stated)	99*
COC(=O)c1ccc(C2C(C(=O)c3ccco3)C(=O)C(=O)N2Cc2ccco2)cc1 (configuration not stated)	-7
O=C(CSc1n[nH]c(-c2ccco2)n1)Nc1ccc(F)cc1	0
Cc1ccc(-n2nnnc2SCC(=O)Nc2ccc(N3CCOCC3)c(Cl)c2)cc1C	15
Cc1cc(C)c(S(=O)(=O)N(C)CC(=O)Nc2cccc([N+](=O)[O-])c2)c(C)c1	-6
O=C(Cn1cnc2scc(-c3cccc([N+](=O)[O-])c3)c2c1=O)Nc1ccc(Cl)cc1	5
CN(CCO)c1ccc(/C=N/NC(=O)c2ccc(C(=O)NO)cc2)cc1	0
CC(C)(C)C(=O)CSc1nnc(-c2ccncc2)n1-c1ccc(Br)cc1	-7
COC(=O)c1ccccc1NC(=O)c1ccc(COc2ccccc2)o1	53*
O=C(CCCN1C(=O)c2ccccc2C1=O)Nc1ccc(Cl)c(C(F)(F)F)c1	13
Cc1ccc(-c2cc3ccccn3c2C(=O)CSc2nnc(C)s2)cc1	53*
CCCC#Cc1cnc2c(c1)C(=O)N([C@H](C)CO)C[C@H](C)[C@H](CN(C)C(=O)CN1CCOCC1)O2	95*
C[C@H](CO)N1C[C@H](C)[C@@H](CN(C)Cc2ccc(-c3ccccc3)cc2)Oc2ccc(NS(=O)(=O)c3cccs3)cc2C1=O	38
C[C@H]1CN([C@@H](C)CO)S(=O)(=O)c2ccc(/C=C/c3ccccc3)cc2O[C@H]1CN(C)Cc1ccccc1	10
COc1cc(Cl)c(C)cc1NC(=O)C(CC(C)C)N1C(=O)c2ccccc2C1=O (configuration not stated)	25
SMILES	EZH2 inh
N#CC(C#N)=C(N)/C(C#N)=C/c1cc(O)c(O)c(O)c1	28
CSc1nc(N2CCCCC2)c2c(c1C#N)CCCC2	63*
COc1ccc(OC)c(N(CC(=O)Nc2cccc(Cl)c2C)S(C)(=O)=O)c1	-17
COc1cc(Br)cc(/C=N/NC(=O)c2ccccc2O)c1O	5
COc1ccc(/C=N/NC(=O)CCCCCC(=O)Nc2ccccc2O)c(OC)c1	-5
COc1ccc(-c2nc3ccccc3s2)cc1NC(=O)COc1ccc(Cl)cc1Cl	-7
O=C(CCCCCCC(=O)Nc1ccccc1O)N/N=C/c1ccc(F)cc1	-3
CC(=O)Nc1ccc(C(=O)CSc2cc(C)c3ccccc3n2)cc1	-12
CCOC(=O)c1c(NC(=O)CSc2ncn[nH]2)sc2c1CCCCC2	6
